Experiment [1] has as its target 5'-AMP-activated protein kinase catalytic subunit alpha-2 (Homo sapiens) (UniProt P54646). Particulars: at 1 µM.
Experiment [2] addresses T1, NUAK family SNF1-like kinase 1 (Homo sapiens) (UniProt O60285).
T1 sequence (whole entry): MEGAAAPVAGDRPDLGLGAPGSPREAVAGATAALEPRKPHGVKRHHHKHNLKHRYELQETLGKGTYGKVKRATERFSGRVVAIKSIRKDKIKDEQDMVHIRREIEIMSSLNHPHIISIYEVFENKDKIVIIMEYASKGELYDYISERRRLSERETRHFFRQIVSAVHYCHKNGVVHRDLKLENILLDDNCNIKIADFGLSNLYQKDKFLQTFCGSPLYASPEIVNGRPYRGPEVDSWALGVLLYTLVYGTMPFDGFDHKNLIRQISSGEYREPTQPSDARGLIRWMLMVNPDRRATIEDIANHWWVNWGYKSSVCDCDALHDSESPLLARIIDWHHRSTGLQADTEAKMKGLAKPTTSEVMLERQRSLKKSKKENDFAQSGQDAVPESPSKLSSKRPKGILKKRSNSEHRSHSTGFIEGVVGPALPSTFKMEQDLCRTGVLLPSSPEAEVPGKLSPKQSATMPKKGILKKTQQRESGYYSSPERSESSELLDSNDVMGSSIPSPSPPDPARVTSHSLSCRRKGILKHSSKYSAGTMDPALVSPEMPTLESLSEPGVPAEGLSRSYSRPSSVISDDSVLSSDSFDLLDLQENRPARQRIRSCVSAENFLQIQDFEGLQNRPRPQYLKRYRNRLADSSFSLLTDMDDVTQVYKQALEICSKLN
Particulars: at 0.1 µM.

Experiment [3] concerns the target T1, NUAK family SNF1-like kinase 1 (Homo sapiens). Particulars: at 1 µM.
Experiment [4] concerns the target T2, Serine/threonine-protein kinase BRSK1 (Homo sapiens) (UniProt Q8TDC3).
T2 sequence (whole entry): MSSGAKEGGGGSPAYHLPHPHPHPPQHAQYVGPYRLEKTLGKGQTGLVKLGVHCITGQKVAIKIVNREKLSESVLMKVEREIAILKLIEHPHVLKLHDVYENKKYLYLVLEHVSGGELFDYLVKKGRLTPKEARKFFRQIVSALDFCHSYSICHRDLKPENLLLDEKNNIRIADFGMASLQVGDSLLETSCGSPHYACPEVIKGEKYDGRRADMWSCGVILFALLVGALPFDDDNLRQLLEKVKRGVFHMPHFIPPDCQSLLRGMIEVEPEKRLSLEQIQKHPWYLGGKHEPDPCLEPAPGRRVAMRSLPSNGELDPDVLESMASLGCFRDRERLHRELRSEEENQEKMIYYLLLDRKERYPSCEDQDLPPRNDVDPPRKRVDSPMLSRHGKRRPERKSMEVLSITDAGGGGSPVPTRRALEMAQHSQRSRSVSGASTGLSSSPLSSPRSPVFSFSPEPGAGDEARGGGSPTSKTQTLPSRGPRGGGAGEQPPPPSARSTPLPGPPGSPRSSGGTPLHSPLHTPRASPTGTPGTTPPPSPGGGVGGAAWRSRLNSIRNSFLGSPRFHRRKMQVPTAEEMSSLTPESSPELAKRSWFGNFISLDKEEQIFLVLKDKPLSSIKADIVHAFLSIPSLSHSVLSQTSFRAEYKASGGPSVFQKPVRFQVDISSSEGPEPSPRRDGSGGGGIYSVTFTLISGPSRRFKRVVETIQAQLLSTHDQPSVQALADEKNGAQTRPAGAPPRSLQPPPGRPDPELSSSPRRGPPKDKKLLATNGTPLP
Particulars: at 0.1 µM.

Experiment [5] addresses T2, Serine/threonine-protein kinase BRSK1 (Homo sapiens). The note with it: at 1 µM.
Experiment [6] has as its target T3, Serine/threonine-protein kinase BRSK2 (Homo sapiens) (UniProt Q8IWQ3).
T3 sequence (whole entry): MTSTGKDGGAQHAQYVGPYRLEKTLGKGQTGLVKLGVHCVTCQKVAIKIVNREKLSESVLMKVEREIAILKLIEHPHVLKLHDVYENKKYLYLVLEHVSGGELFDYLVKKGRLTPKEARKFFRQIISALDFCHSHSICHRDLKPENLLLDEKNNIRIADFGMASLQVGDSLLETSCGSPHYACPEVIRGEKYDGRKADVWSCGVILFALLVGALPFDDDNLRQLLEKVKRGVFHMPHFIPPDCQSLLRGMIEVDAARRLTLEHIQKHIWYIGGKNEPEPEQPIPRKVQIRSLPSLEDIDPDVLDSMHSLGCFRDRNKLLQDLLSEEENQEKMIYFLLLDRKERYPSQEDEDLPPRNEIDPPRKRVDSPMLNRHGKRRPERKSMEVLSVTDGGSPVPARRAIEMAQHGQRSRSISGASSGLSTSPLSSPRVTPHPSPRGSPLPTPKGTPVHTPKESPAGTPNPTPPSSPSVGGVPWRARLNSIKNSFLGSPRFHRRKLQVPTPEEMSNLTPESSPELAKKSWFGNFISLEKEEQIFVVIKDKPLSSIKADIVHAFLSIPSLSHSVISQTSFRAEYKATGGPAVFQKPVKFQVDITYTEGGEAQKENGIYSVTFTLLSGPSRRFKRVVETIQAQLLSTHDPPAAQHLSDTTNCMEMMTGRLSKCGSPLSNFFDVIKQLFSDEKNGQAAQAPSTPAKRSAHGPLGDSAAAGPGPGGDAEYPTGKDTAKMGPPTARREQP
The note with it: at 0.1 µM.

Experiment [7] addresses T3, Serine/threonine-protein kinase BRSK2 (Homo sapiens). Particulars: at 1 µM.
Experiment [8] has as its target Calcium/calmodulin-dependent protein kinase type 1D (Homo sapiens) (UniProt Q8IU85). Particulars: at 0.1 µM.
Experiment [9] shares this target. Particulars: at 1 µM.
Experiment [10] deals with Calcium/calmodulin-dependent protein kinase type II subunit alpha (Homo sapiens) (UniProt Q9UQM7). Particulars: at 0.1 µM.
Experiment [11] has the same target. Particulars: at 1 µM.
Experiment [12] has as its target Calcium/calmodulin-dependent protein kinase type II subunit delta (Homo sapiens) (UniProt Q13557). The note with it: at 0.1 µM.
For experiment [13] the target is unchanged. The note with it: at 1 µM.
Experiment [14] concerns the target T4, Calcium/calmodulin-dependent protein kinase type IV (Homo sapiens) (UniProt Q16566).
T4 sequence (whole entry): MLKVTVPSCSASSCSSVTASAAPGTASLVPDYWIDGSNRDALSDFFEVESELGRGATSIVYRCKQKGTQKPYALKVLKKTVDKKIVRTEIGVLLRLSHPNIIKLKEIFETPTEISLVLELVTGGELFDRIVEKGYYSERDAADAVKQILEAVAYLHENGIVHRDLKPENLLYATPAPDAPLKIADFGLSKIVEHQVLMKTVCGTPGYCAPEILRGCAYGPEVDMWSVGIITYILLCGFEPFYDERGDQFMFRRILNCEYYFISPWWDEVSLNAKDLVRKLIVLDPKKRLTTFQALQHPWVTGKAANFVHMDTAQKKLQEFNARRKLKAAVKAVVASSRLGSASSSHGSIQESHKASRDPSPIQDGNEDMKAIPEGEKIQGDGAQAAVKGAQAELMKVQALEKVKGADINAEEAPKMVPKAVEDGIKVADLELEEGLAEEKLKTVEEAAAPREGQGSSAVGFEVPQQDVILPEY
Particulars: at 0.1 µM.

The target in experiment [15] is T4, Calcium/calmodulin-dependent protein kinase type IV (Homo sapiens). Particulars: at 1 µM.
Experiment [16] deals with T5, Serine/threonine-protein kinase Chk1 (Homo sapiens) (UniProt O14757).
T5 sequence (whole entry): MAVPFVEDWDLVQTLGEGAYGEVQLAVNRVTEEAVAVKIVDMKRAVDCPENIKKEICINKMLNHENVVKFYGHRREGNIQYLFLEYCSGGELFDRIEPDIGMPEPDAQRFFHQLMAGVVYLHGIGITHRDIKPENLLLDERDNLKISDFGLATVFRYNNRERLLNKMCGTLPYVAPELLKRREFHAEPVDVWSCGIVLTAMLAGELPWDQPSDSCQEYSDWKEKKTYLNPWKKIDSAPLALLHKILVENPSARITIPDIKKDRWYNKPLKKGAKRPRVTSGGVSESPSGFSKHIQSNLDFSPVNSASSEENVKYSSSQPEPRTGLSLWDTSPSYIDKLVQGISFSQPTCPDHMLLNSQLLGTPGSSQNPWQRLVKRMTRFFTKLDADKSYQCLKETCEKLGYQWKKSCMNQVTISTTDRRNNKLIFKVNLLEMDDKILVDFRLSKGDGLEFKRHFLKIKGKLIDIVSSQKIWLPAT
Particulars: at 0.1 µM.

For experiment [17], the target named is T5, Serine/threonine-protein kinase Chk1 (Homo sapiens). Particulars: at 1 µM.
In experiment [18] the target is Serine/threonine-protein kinase Chk2 (Homo sapiens) (UniProt O96017). Particulars: at 0.1 µM.
For experiment [19] the target is unchanged. The note with it: at 1 µM.
The target in experiment [20] is Death-associated protein kinase 1 (Homo sapiens) (UniProt P53355). Particulars: at 0.1 µM.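 Also: reported figure is the mean inhibition of DAPK1.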
Sequence of Death-associated protein kinase 1 (Homo sapiens) (P53355 whole entry, looked up): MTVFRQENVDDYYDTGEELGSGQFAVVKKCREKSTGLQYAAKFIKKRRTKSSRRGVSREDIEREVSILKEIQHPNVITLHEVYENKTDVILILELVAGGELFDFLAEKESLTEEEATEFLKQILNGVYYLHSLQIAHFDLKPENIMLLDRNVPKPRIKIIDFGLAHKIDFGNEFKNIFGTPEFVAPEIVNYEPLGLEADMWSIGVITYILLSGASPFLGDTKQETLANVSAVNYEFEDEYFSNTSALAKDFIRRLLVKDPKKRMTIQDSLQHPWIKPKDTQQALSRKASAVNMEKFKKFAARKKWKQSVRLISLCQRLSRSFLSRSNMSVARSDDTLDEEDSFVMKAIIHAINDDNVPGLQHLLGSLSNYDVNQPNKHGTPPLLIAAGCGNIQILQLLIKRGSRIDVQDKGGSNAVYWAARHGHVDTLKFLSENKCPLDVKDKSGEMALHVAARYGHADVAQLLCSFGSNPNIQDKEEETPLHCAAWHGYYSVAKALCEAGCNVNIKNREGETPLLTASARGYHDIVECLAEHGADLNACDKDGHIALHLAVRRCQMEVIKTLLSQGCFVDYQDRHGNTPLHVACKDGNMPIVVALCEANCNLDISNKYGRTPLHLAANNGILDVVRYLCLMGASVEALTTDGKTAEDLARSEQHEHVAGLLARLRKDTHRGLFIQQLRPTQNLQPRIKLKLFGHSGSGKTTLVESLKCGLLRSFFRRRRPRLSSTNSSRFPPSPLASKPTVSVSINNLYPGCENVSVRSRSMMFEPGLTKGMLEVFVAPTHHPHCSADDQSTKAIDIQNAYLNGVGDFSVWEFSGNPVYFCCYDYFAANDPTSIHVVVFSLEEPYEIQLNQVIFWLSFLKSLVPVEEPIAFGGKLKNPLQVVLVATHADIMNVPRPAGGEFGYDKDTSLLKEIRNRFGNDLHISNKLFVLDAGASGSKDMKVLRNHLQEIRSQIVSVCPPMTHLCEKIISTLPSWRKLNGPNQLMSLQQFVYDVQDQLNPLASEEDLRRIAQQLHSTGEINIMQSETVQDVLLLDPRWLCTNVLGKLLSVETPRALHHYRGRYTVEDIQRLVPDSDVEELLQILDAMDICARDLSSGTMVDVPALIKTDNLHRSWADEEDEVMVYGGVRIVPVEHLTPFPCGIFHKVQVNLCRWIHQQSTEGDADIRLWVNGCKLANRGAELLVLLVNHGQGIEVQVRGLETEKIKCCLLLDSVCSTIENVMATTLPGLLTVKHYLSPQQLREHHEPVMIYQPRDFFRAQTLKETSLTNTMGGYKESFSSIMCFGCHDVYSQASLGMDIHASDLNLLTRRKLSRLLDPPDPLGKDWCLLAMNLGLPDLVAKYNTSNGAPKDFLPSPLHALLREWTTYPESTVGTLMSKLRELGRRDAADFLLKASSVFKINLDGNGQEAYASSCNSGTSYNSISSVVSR

Sequence of Calcium/calmodulin-dependent protein kinase type 1D (Homo sapiens) (Q8IU85 whole entry, looked up): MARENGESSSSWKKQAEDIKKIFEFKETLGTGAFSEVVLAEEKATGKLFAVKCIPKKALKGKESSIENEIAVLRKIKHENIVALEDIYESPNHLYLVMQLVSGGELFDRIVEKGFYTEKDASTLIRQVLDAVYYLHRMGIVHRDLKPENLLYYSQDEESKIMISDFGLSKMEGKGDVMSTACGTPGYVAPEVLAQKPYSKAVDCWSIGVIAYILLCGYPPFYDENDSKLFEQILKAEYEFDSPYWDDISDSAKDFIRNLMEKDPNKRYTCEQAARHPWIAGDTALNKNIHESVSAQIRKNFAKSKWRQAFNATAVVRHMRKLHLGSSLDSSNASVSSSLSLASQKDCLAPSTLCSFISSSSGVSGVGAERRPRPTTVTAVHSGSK
Sequence of Calcium/calmodulin-dependent protein kinase type II subunit alpha (Homo sapiens) (Q9UQM7 whole entry): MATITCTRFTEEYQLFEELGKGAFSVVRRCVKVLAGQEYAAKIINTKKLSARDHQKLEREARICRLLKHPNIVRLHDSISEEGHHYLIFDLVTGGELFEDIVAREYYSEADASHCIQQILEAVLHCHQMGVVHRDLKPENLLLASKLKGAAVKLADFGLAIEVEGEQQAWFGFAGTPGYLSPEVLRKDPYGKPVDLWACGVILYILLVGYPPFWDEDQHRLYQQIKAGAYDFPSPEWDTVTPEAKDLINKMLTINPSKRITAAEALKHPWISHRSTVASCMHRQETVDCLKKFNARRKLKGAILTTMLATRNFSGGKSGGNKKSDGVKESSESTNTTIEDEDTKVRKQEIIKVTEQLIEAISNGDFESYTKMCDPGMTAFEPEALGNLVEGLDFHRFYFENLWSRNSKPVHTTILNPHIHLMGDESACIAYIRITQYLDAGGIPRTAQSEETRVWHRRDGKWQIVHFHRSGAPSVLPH
Sequence of Calcium/calmodulin-dependent protein kinase type II subunit delta (Homo sapiens) (Q13557 whole entry): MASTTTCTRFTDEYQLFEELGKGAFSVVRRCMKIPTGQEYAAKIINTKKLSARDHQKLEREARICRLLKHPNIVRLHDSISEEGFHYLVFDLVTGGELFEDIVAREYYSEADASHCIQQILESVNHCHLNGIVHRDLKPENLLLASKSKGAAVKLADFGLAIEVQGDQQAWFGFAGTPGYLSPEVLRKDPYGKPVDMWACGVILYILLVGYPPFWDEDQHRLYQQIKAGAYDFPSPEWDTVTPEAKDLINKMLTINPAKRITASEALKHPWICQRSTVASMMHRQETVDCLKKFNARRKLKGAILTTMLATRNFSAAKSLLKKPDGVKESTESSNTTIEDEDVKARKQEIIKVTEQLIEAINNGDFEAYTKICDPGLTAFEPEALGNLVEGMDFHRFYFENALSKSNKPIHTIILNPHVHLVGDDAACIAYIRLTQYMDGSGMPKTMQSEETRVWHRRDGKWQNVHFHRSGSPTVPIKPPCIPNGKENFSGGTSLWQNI
Sequence of 5'-AMP-activated protein kinase catalytic subunit alpha-2 (Homo sapiens) (P54646 whole entry, looked up): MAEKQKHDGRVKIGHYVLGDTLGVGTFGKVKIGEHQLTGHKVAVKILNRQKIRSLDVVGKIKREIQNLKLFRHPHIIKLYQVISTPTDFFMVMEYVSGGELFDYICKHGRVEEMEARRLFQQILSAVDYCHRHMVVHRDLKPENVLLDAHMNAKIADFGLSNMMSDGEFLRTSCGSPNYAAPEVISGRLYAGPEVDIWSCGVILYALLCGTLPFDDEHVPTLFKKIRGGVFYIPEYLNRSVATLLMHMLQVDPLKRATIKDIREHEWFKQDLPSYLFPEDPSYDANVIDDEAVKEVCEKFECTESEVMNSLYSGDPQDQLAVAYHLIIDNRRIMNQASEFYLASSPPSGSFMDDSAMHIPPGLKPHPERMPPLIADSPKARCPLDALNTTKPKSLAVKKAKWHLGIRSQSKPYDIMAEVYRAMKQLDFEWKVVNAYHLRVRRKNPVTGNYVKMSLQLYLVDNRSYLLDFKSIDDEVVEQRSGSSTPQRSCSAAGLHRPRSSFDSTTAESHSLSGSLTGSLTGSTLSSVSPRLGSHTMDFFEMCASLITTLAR
Sequence of Serine/threonine-protein kinase Chk2 (Homo sapiens) (O96017 whole entry): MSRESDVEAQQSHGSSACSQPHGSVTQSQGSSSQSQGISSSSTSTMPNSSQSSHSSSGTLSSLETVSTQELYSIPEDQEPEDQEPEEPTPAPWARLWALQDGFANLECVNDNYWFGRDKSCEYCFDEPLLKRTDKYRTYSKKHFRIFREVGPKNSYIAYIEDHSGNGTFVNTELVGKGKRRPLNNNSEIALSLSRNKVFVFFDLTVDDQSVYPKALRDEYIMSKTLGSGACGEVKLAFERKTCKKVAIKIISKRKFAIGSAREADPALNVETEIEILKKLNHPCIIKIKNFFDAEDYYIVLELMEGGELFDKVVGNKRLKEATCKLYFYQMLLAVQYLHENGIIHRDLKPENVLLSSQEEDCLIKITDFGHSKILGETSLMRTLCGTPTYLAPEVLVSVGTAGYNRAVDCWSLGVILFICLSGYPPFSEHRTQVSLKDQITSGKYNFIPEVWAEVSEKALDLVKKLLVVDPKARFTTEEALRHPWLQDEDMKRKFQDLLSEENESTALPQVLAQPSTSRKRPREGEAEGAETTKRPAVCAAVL

`O=C1NC(=O)C(c2ccccc2Cl)=C1Nc1cccc(O)c1`: the inhibition in experiment [1] turned out to be 4.22%; in experiment [2] it was 0.82%; in [3], 12.4%; in experiment [4], 1.18%; in experiment [5] it was 6.4%; in [6], 1.63%. The inhibition in [7] is 8.81%; in experiment [8], 1.44%; in [9] it was 4.28%; in experiment [10] it was 3.22%; in [11] it was 5.26%; in experiment [12], 3.96%. The inhibition in [13] is 11.7%; in experiment [14], 0.91%; in experiment [15] it was 1.07%; in experiment [16] it was -0.11%; in [17], 1.92%; in experiment [18], 1.18%. The inhibition in experiment [19] came to 2.39%; in experiment [20], 3.2%.
On to `NC(=O)c1cccc(Nc2nccc(Nc3cccc4[nH]ncc34)n2)c1`, for which the inhibition in [1] turned out to be 11%; in experiment [2], 40.5%; in [3] it was 80.7%; in experiment [4], 3.32%; in experiment [5], 22%; in [6], 2.15%. The inhibition is 19.3% in experiment [7]; 0.34% in [8]; 4.12% in [9]; -4.01% in [10]; -1.01% in [11]; -1.68% in experiment [12]. In addition, the inhibition in [13] was 3.58%; in [14], 1.19%; in [15], 2.27%; in experiment [16], 1.94%; in [17], 44.1%; in experiment [18], -2.95%. The inhibition amounted to 9.48% in experiment [19] and 0.17% in experiment [20].
Turning to `Nc1ncnc2occ(-c3ccc(NC(=O)Nc4cccc(C(F)(F)F)c4)cc3)c12`, the inhibition in [1] was found to be 5.34%; in experiment [2] it was 1.07%; in experiment [3], 8.04%; in experiment [4] it was 0.85%; in experiment [5], 10.2%; in [6], 5.5%. Further, the inhibition in experiment [7] was 9.75%; in experiment [8], 0.29%; in experiment [9] it was 7.97%; in experiment [10], 2.71%; in [11], 1.03%; in experiment [12], 3.02%. For the same compound, the inhibition in [13] was 2.75%; in experiment [14], -0.91%; in experiment [15], 4.17%; in experiment [16], 6.67%; in [17] it was 5.24%; in [18] it was 3.95%. Further, the inhibition in experiment [19] turned out to be 6.09%; in [20], 8.33%.

As usually defined, the inhibition is the change of the read-out against control, counted positive when it falls.

Values taken from ChEMBL document CHEMBL1961873, “Compounds: GSK PKIS; Assays: Nanosyn kinase panel” (2012).
